According to PubChem BioAssay (Tox21):
Inconclusive results are not listed. Active and inactive are the calls of the source. Unless noted, calls follow the shape of the full dose curve.

Key:
[1] = qHTS assay to identify small molecule antagonists of the vitamin D receptor (VDR) signaling pathway - cell viability counter screen (AID 743225; active = well fitted curve in the direction sought with a large enough effect in the repeat runs; an effect the other way counts as inactive or inconclusive; also: % is scaled to controls: 0 for no effect and ±100 for the full control effect; nearly all actives have a fitted effect of over 50% in size)
Method in brief: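 Cytotoxicity toward the VDR-bla HEK 293T line was scored by ATP-based CellTiter-Glo luminescence, read in the wells already used for the beta-lactamase readout after 16 h compound treatment under 3 nM 1-alpha,25-dihydroxyvitamin D3 stimulation.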

[2] = qHTS assay to identify small molecule agonists of the NFkB signaling pathway (AID 1159509; active = well fitted curve in the direction sought with a large enough effect in the signal ratio in the repeat runs, not every such curve was filed as active; the % refers to the signal ratio; also: series mostly up to about 61 µM; % is scaled to controls: 0 for no effect and ±100 for the full control effect)
Method in brief: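 After overnight attachment, reporter cells received test compounds, DMSO or positive controls and were incubated 5 hr at 37 C. FRET substrate was then added for 1.5 hr at room temperature before dual-emission fluorescence reading.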

[3] = qHTS assay to identify small molecule agonists of the NFkB signaling pathway - cell viability counter screen (AID 1159515); also: series mostly up to about 61 µM; % is scaled to controls: 0 for no effect and ±100 for the full control effect; nearly all actives have a fitted effect of over 55% in size
Method in brief: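 Multiplexed viability readout: after the 5 hr compound exposure and 1.5 hr FRET substrate step, CellTiter-Glo reagent went into the same NFkB-bla ME-180 wells; ATP luminescence was measured after 30 min at room temperature.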

[4] = qHTS assay to identify small molecule agonists of the endoplasmic reticulum stress response signaling pathway (AID 1159516; active = well fitted activation curve with a large enough effect in the signal ratio in the repeat runs, not every such curve was filed as active; the % refers to the signal ratio; also: % is scaled to controls: 0 for no effect and ±100 for the full control effect)
Method in brief: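 Tox21 10K library screened in quantitative HTS format on ESRE-bla HeLa cells, a beta-lactamase reporter under ER stress response element control; 5 hr treatment, FRET read.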

[5] = qHTS assay to identify small molecule agonists of the endoplasmic reticulum stress response signaling pathway - cell viability counter screen (AID 1159517); also: series mostly up to about 61 µM; % is scaled to controls: 0 for no effect and ±100 for the full control effect; nearly all actives have a fitted effect of over 50% in size
Method in brief: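 Luminescence readout: CellTiter-Glo, 30 min RT, same wells as the ESRE-bla reporter read. HeLa ESRE-bla, 1,500 cells/well, o/n 37 C; cpd 5 hr 37 C/5% CO2.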

[6] = biological target: Nuclear receptor ROR-gamma (Homo sapiens) (UniProt P51449); assay: qHTS assay to identify small molecule antagonists of the retinoid-related orphan receptor gamma (ROR-gamma) signaling pathway (AID 1159521; active = well fitted curve in the direction sought with a large enough effect in the repeat runs; an effect the other way counts as inactive or inconclusive;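 also: CHO cells with doxycycline inducible ROR-gamma driving an RORE luciferase reporter; top concentration of the series differs between compounds; % is scaled to controls: 0 for no effect and ±100 for the full control effect; nearly all actives have a fitted effect of over 50% in size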)
Method in brief: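 Readout: ONE-Glo luciferase luminescence, 30 min at room temperature. System: Tet-on RORγ CHO, RORE-LUC. Sequence: compound 2 h, doxycycline 1 uM final, 16 h at 37 C.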

[7] = qHTS assay to identify small molecule agonists of the AP-1 signaling pathway (AID 1159526); also: % is scaled to controls: 0 for no effect and ±100 for the full control effect
[8] = biological target: Retinoic acid receptor RXR-alpha (Homo sapiens) (UniProt P19793); assay: qHTS assay to identify small molecule agonists of the RXR signaling pathway (AID 1159527); also: nearly all actives have a fitted effect of over 35% in size; also: potency is read from the fitted curve at half-maximal effect; as to activation: % is scaled to controls: 0 for no effect and ±100 for the full control effect
Method in brief: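 Reporter activation is measured as beta-lactamase activity via FRET substrate cleavage (emission 460/530 nm) in HEK 293T cells expressing an RXR-alpha-driven bla construct, following 16 hr compound exposure at 37 C.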

[9] = qHTS assay to identify small molecule agonists of the AP-1 signaling pathway - cell viability counter screen (AID 1159525); also: nearly all actives have a fitted effect of over 55% in size
Method in brief: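 ME-180 AP-1-bla, 2500 cells/well, Opti-MEM + 0.5% dialyzed FBS; overnight 37 °C; cpd 15-pt titration, 5 h 37 °C; CellTiter-Glo 30 min RT; luminescence read; normalised to TOAB and DMSO controls.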

[10] = qHTS assay to identify small molecule antagonists of the retinoid-related orphan receptor gamma (ROR-gamma) signaling pathway - cell viability counter screen (AID 1159520; active = well fitted curve in the direction sought with a large enough effect in the repeat runs; an effect the other way counts as inactive or inconclusive; also: % is scaled to controls: 0 for no effect and ±100 for the full control effect; nearly all actives have a fitted effect of over 50% in size)
Method in brief: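 Tet-on ROR gamma CHO cells (1,000/well) were plated 4 hr, given compounds in DMSO for 2 hr at 37 C, then induced with 1 uM final doxycycline for 16 hr. Viability was read as ATP by CellTiter-Glo luminescence after 30 min.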

Chain of Retinoic acid receptor RXR-alpha (Homo sapiens) (P19793 whole entry, looked up): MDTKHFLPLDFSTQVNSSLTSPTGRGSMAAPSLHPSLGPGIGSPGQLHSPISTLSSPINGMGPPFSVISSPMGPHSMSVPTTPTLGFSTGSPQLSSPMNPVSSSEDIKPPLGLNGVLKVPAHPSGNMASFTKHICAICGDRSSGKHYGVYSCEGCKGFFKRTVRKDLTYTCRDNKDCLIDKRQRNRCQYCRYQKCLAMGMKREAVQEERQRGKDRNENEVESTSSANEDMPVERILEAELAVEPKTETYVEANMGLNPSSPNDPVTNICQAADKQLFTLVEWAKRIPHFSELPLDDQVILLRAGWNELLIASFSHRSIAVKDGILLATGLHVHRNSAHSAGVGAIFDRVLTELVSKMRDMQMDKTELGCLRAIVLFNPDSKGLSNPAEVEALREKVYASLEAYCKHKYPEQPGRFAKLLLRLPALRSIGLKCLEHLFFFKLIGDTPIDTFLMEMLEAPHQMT

O=C(O)c1c(Cl)ccc2cc(Cl)cnc12
inactive: Potency [1] | outcome [2] | outcome [3] | outcome [4] | Potency [5] | Potency [6] | outcome [7] | Potency [8]

CCCCCCCCSC(=O)Oc1cc(Cl)nnc1-c1ccccc1
inactive: Potency [1] | outcome [2] | outcome [3] | outcome [4] | Potency [5] | Potency [6] | Potency [9] | outcome [7] | Potency [8]

CC[C@H](O)C(C[C@H](C)N(C)C)(c1ccccc1)c1ccccc1
inactive: Potency [1] | outcome [2] | outcome [3] | outcome [4] | Potency [5] | Potency [6] | outcome [7] | Potency [8]

CC(C)c1ccc(O)cc1
inactive: outcome [2] | outcome [3] | outcome [4] | Potency [5] | Potency [6] | Potency [9] | outcome [7] | Potency [8]

NCCOS(=O)(=O)O
inactive: Potency [1] | outcome [2] | outcome [3] | outcome [4] | Potency [5] | Potency [6] | Potency [9] | outcome [7] | Potency [8]

CCC(=O)c1ccc(Cl)cc1
inactive: Potency [1] | outcome [2] | outcome [3] | outcome [4] | Potency [5] | Potency [6] | Potency [9] | outcome [7] | Potency [8]

CC(C)NCC(O)c1ccc([N+](=O)[O-])cc1 (stereo not given)
inactive: Potency [1] | outcome [2] | outcome [3] | outcome [4] | Potency [5] | Potency [6] | Potency [9] | outcome [7] | Potency [8]

CC(=O)OCC1=C(C(=O)O)N2C(=O)[C@@H](N)[C@H]2SC1
inactive: Potency [1] | outcome [2] | outcome [3] | outcome [4] | Potency [5] | activity change, negative = inhibition [6] 30.2% [at 19 µM] | viability change, negative = cytotoxic [9] -1.2% [at 15.8 µM] | activation [7] 4.04% [at 15.8 µM] | activation [8] -0.797% [at 15.8 µM]

O=C(O)CBr
inactive: Potency [1] | outcome [2] | outcome [3] | outcome [4] | Potency [5] | Potency [6] | outcome [7] | Potency [8]

Cc1ccc2c(c1)C1CN(C)CCC1N2 (stereo not given)
inactive: Potency [1] | outcome [2] | outcome [3] | outcome [4] | Potency [5] | activity change, negative = inhibition [6] 3.88% [at 19 µM] | viability change, negative = cytotoxic [9] 5.2% [at 15.8 µM] | activation [7] 8.05% [at 15.8 µM] | activation [8] -0.325% [at 15.8 µM]

c1cncc([C@@H]2CCCCN2)c1
inactive: Potency [1] | outcome [2] | outcome [4] | Potency [5] | Potency [10] | Potency [6] | Potency [9] | outcome [7] | Potency [8]

NC(=O)CS(=O)C(c1ccccc1)c1ccccc1 (stereo not given)
inactive: Potency [1] | outcome [2] | outcome [4] | Potency [5] | Potency [10] | Potency [6] | Potency [9] | outcome [7] | Potency [8]

CCN1CCCC1CNC(=O)C(O)(c1ccccc1)c1ccccc1 (stereo not given)
inactive: Potency [1] | outcome [2] | outcome [4] | Potency [5] | Potency [6] | Potency [9] | outcome [7] | Potency [8]

NNC(N)=O
inactive: Potency [1] | outcome [2] | outcome [4] | Potency [5] | Potency [10] | Potency [6] | Potency [9] | outcome [7] | Potency [8]

O=C(Cl)/C=C/C(=O)Cl
inactive: Potency [1] | outcome [2] | outcome [4] | Potency [5] | Potency [10] | Potency [6] | Potency [9] | outcome [7] | Potency [8]

CCCCCCC(=O)CCCCCC/C=C/C[C@@H](O)[C@H](O)[C@@](N)(CO)C(=O)O
inactive: Potency [1] | outcome [2] | outcome [4] | Potency [5] | activity, negative = cytotoxicity [10] 4.11% [at 19 µM] | activity change, negative = inhibition [6] -12.3% [at 19 µM] | viability change, negative = cytotoxic [9] -3.45% [at 15.8 µM] | activation [7] -2.3% [at 15.8 µM] | activation [8] 1.63% [at 15.8 µM]

C[C@H](N)C(=O)c1ccccc1
inactive: Potency [1] | outcome [2] | outcome [4] | Potency [5] | Potency [10] | Potency [6] | Potency [9] | outcome [7]

CNC(=O)Oc1ccccc1C(C)C
active: Potency [8] 49 µM
inactive: Potency [1] | outcome [2] | outcome [4] | Potency [5] | Potency [10] | Potency [6] | Potency [9] | outcome [7]

CC#Cc1cc(C)nc(Nc2ccccc2)n1
inactive: Potency [1] | outcome [2] | outcome [4] | Potency [5] | Potency [6] | Potency [9] | outcome [7] | Potency [8]

CCC(C(N)=O)N1CCCC1=O (stereo not given)
inactive: Potency [1] | outcome [2] | outcome [4] | Potency [5] | Potency [6] | outcome [7]

CCCC(C)C1(CC)C(=O)N=C(S)NC1=O (stereo not given)
inactive: Potency [1] | outcome [2] | outcome [4] | Potency [5] | Potency [6] | Potency [9] | outcome [7] | Potency [8]

C=CCC1(C(C)CC)C(=O)NC(=O)NC1=O (stereo not given)
inactive: Potency [1] | outcome [2] | outcome [4] | Potency [5] | Potency [10] | Potency [6] | Potency [9] | outcome [7] | Potency [8]

COc1ccc(C=O)cc1O
inactive: Potency [1] | outcome [2] | outcome [4] | Potency [5] | Potency [6] | Potency [9] | outcome [7] | Potency [8]
